Laboratory results from publication PMC7862700, “An all-to-all approach to the identification of sequence-specific readers for epigenetic DNA modifications on cytosine”.

How the values were obtained:
Assay in all cases: DAPPL (digital affinity profiling via proximity ligation, sequencing); 10 mM Tris-HCl pH 7.5, 50 mM NaCl, 1 mM DTT, 4% glycerol, room temperature, 30 min; GST-TFs on glutathione beads, 16-mer random dsDNA library, 0.1% formaldehyde crosslink after washing; high values mean tight binding
Settings in all cases: protein: recombinant; tags: N-terminal GST; dsDNA, one strand shown
[1] = biological target: T1, FEV (Homo sapiens, UniProt Q99581 1-238)
T1 sequence: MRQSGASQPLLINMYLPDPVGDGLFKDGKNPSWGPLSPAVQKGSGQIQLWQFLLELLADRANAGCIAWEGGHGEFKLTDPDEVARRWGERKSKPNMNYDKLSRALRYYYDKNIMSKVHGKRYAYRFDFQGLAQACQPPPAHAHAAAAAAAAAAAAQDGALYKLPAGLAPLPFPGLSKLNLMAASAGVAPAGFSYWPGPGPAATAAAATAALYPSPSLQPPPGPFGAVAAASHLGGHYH
Method in brief: (§1)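 Sequencing on an Illumina NextSeq500 followed washing, crosslinking with 0.1% formaldehyde, proximity ligation (BsaI/T4 ligase, 1 h, 37 °C) and PCR amplification of pools that had been incubated for 30 min at room temperature with 200 nmole of a random double-stranded 16-mer DNA library in Tris/NaCl/DTT/glycerol buffer. Each pool held DNA-barcoded human transcription factors, expressed in yeast as GST fusions and captured on glutathione beads, plus a tag-only sample. Binding signal is a hexamer's read frequency for a factor divided by its frequency in the tag-only sample.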

[2] = biological target: ETV5 (Homo sapiens, UniProt P41161 1-510)
Method in brief: as §1

[3] = biological target: T2, SPIC (Homo sapiens, UniProt Q8N5J4 1-248)
T2 sequence: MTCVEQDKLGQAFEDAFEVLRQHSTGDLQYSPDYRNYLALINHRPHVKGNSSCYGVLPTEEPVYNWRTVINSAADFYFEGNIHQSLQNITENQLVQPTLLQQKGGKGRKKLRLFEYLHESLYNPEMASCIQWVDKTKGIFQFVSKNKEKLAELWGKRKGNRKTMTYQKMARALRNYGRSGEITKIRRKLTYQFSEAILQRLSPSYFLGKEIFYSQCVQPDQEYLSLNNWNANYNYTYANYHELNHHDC
Method in brief: as §1

[4] = biological target: ELF4 (Homo sapiens, UniProt Q99607 1-663)
Method in brief: as §1

[5] = biological target: T3, ELK4 (Homo sapiens, UniProt P28324-2 1-405)
T3 sequence: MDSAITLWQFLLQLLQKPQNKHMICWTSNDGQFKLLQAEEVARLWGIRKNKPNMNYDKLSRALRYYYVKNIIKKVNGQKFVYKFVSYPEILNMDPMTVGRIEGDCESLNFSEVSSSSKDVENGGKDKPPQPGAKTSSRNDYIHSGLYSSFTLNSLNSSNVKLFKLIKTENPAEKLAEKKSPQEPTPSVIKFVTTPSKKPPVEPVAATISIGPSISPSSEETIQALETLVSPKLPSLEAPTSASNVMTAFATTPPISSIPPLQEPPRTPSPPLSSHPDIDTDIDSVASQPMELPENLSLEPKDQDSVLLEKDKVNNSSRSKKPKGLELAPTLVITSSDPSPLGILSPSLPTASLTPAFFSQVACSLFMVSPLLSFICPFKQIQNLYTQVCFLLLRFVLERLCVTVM
Method in brief: as §1

[6] = biological target: T4, ETV2 (Homo sapiens, UniProt O00321 1-342)
T4 sequence: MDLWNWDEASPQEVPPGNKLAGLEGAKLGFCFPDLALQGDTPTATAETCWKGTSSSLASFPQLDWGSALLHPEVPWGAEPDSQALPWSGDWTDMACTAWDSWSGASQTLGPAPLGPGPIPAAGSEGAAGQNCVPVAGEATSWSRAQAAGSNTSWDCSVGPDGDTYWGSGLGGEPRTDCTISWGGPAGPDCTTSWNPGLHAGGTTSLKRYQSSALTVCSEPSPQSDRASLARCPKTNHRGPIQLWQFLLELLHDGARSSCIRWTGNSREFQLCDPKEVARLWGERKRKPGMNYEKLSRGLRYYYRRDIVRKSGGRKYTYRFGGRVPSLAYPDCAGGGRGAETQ
Method in brief: as §1

[7] = biological target: T5, ELF3 (Homo sapiens, UniProt P78545 1-371)
T5 sequence: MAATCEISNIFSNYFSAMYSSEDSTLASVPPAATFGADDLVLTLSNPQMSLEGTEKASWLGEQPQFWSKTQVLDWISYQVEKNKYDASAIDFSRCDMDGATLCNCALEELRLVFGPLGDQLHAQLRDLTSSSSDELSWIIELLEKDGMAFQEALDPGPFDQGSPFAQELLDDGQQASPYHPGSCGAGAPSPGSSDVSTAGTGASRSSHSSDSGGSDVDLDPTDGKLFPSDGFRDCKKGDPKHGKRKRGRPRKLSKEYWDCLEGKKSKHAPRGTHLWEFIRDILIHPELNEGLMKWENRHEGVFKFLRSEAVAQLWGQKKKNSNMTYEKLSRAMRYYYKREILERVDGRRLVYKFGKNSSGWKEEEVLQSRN
Method in brief: as §1

[8] = biological target: CRX (Homo sapiens, UniProt O43186 1-299)
Method in brief: as §1

[9] = biological target: ETV1 (Homo sapiens, UniProt P50549 1-477)
Method in brief: as §1

[10] = biological target: T6, ERF (Homo sapiens, UniProt P50548 1-548)
T6 sequence: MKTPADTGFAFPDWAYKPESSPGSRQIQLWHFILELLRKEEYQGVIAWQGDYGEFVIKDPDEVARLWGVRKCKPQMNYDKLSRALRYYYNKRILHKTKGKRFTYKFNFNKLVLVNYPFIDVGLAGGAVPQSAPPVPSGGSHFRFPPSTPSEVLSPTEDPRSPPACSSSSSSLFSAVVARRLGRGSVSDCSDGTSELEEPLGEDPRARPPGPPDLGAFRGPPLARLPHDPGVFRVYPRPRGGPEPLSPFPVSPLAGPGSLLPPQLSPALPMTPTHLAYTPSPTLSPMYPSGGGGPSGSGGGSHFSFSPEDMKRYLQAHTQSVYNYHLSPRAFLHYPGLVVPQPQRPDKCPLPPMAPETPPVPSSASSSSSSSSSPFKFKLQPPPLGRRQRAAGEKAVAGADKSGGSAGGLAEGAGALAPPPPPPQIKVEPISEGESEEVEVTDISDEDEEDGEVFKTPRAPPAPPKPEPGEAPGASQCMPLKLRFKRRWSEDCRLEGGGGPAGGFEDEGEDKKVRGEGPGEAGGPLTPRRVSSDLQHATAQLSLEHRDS
Method in brief: as §1

[11] = biological target: T7, ETV3L (Homo sapiens, UniProt Q6ZN32 1-361)
T7 sequence: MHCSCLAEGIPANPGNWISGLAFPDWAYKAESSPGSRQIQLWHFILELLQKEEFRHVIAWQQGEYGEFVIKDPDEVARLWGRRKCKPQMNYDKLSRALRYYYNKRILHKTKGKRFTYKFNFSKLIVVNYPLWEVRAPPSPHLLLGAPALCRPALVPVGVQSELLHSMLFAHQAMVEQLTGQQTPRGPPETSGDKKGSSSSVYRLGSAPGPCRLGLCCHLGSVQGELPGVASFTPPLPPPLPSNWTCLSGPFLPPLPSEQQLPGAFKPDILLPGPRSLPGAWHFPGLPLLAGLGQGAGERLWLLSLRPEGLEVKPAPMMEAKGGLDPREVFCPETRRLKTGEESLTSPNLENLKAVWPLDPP
Method in brief: as §1

[12] = biological target: T8, ETS2 (Homo sapiens, UniProt P15036 1-469)
T8 sequence: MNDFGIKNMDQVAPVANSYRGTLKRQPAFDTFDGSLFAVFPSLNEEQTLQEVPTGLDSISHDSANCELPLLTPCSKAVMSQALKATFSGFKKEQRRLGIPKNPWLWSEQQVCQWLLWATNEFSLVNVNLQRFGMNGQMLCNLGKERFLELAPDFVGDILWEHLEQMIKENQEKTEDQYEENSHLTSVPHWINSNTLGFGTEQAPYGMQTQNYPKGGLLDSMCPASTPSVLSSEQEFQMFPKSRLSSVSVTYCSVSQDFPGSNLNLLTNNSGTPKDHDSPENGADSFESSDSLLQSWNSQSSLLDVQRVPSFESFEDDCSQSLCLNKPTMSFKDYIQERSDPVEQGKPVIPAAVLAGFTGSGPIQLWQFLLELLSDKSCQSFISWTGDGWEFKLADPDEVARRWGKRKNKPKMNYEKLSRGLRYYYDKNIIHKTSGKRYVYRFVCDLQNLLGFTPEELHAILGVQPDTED
Method in brief: as §1

[13] = biological target: T9, SPDEF (Homo sapiens, UniProt O95238 1-335)
T9 sequence: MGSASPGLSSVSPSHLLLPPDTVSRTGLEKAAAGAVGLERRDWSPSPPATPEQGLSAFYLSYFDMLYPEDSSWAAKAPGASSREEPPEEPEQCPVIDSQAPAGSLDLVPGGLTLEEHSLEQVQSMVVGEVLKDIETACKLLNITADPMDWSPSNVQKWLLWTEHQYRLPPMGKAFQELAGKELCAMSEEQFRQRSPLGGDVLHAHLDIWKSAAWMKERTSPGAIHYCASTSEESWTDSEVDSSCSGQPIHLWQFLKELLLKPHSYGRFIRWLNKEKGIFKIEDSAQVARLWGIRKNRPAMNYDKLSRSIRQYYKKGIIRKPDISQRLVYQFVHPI
Method in brief: as §1

[14] = biological target: T10, ETV7 (Homo sapiens, UniProt Q9Y603 1-341)
T10 sequence: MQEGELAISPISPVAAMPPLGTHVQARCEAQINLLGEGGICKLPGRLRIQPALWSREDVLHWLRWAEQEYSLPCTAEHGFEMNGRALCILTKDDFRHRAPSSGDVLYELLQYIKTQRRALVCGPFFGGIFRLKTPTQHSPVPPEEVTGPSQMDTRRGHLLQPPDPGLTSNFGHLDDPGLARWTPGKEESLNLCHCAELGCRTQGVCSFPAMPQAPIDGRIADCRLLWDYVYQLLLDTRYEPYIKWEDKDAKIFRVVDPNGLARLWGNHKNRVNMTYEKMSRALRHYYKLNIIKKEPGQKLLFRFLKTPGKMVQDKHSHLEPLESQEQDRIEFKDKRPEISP
Method in brief: as §1

[15] = biological target: T11, ELF5 (Homo sapiens, UniProt Q9UKW6-2 1-255)
T11 sequence: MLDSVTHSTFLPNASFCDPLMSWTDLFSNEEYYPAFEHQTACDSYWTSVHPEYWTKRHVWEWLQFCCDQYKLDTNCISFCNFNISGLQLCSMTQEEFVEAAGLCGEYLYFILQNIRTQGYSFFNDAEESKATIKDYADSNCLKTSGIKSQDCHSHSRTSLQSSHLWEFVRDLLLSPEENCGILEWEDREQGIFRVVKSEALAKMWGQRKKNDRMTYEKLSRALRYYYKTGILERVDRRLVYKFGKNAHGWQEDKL
Method in brief: as §1

[16] = biological target: T12, ETV3 (Homo sapiens, UniProt P41162-2 1-143)
T12 sequence: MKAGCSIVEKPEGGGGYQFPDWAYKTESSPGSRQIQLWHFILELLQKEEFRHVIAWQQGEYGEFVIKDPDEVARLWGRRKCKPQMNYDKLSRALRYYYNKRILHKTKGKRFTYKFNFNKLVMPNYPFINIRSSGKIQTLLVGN
Method in brief: as §1

[17] = biological target: ETV6 (Homo sapiens, UniProt P41212 1-452)
Method in brief: as §1

Chain of ETV6 (P41212 whole entry): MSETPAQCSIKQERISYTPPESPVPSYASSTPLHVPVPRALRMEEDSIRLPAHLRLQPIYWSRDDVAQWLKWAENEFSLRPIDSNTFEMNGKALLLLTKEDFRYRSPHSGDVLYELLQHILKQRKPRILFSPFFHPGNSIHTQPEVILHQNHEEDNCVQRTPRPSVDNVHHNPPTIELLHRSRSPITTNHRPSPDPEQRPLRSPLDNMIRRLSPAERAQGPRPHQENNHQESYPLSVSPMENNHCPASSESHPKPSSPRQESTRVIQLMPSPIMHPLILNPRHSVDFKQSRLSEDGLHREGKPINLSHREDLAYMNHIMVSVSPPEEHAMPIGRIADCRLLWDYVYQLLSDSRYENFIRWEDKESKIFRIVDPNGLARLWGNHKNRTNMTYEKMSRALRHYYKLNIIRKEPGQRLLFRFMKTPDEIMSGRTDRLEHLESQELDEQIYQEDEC
Chain of ETV1 (P50549 whole entry): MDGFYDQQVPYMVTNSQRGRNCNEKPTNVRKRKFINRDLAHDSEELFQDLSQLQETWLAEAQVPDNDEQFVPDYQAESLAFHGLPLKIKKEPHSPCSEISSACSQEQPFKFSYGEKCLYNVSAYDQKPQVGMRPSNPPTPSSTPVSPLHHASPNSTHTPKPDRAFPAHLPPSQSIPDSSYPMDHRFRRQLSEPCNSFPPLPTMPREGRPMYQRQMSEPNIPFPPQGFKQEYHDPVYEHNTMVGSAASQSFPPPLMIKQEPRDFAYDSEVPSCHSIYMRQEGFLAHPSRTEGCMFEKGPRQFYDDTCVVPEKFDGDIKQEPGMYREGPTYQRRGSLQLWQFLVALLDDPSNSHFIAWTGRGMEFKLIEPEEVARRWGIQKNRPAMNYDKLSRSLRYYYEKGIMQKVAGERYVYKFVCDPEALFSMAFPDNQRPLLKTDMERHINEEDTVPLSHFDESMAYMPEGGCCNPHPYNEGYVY
Chain of ETV5 (P41161 whole entry): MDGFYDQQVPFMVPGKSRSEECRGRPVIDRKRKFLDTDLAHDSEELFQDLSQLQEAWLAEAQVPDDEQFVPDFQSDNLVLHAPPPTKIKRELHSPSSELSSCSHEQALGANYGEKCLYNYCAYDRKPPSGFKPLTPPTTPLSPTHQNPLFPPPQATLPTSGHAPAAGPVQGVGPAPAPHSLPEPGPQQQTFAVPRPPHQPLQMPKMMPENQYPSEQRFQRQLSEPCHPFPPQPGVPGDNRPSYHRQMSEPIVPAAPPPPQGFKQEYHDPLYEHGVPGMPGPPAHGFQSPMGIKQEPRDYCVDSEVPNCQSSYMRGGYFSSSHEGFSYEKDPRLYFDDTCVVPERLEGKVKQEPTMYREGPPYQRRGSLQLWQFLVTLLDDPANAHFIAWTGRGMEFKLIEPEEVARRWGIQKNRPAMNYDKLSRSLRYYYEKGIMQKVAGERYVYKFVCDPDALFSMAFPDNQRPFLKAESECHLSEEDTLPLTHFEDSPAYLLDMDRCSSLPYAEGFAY
Chain of ELF4 (Q99607 whole entry): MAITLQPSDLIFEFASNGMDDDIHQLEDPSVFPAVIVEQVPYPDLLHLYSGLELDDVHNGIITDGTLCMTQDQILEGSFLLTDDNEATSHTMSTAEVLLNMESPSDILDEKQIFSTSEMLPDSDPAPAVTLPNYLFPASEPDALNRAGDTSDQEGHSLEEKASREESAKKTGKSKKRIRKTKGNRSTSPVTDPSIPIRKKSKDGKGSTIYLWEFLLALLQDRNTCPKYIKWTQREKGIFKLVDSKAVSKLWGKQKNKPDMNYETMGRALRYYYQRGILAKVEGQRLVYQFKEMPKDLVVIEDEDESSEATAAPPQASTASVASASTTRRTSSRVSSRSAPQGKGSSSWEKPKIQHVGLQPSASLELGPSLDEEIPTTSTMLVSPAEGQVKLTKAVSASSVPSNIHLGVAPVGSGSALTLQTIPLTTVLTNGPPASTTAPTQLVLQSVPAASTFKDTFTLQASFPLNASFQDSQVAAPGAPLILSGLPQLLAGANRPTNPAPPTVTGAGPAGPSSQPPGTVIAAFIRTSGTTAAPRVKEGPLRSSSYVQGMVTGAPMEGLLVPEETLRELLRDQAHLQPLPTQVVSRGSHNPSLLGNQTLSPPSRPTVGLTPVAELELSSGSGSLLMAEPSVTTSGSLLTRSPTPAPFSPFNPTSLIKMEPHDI
Chain of CRX (O43186 whole entry): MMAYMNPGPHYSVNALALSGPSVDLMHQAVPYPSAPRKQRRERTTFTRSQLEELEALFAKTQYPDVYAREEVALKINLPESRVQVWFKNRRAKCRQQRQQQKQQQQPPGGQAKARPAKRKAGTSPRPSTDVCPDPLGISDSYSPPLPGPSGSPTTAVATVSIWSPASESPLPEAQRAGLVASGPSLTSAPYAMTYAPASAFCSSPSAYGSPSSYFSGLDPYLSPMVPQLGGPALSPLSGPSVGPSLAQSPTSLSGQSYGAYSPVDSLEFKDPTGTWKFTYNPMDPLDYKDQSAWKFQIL

## GGATAT
[1]
  binding signal: 3.83 fold enrichment (6-mer frequency, TF over GST control)
[2]
  binding signal: 1.71 fold enrichment (6-mer frequency, TF over GST control)
[3]
  binding signal: 1.53 fold enrichment (6-mer frequency, TF over GST control)
[4]
  binding signal: 1.38 fold enrichment (6-mer frequency, TF over GST control)
[5]
  binding signal: 1.48 fold enrichment (6-mer frequency, TF over GST control)
[6]
  binding signal: 1.55 fold enrichment (6-mer frequency, TF over GST control)
[7]
  binding signal: 1.78 fold enrichment (6-mer frequency, TF over GST control)
[8]
  binding signal: 1.09 fold enrichment (6-mer frequency, TF over GST control)
[9]
  binding signal: 1.62 fold enrichment (6-mer frequency, TF over GST control)
[10]
  binding signal: 1.62 fold enrichment (6-mer frequency, TF over GST control)
[11]
  binding signal: 1.55 fold enrichment (6-mer frequency, TF over GST control)
[12]
  binding signal: 1.66 fold enrichment (6-mer frequency, TF over GST control)
[13]
  binding signal: 2.38 fold enrichment (6-mer frequency, TF over GST control)
[14]
  binding signal: 1.48 fold enrichment (6-mer frequency, TF over GST control)
[15]
  binding signal: 1.92 fold enrichment (6-mer frequency, TF over GST control)
[16]
  binding signal: 1.71 fold enrichment (6-mer frequency, TF over GST control)
[17]
  binding signal: 1.6 fold enrichment (6-mer frequency, TF over GST control)
